# In PubChem BioAssay (NCI):
# About 83,000 compounds went through this panel and 20% of them were active in at least one assay; those are over-represented in the sample as a whole.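 The test compound was applied at a single concentration to cells in 96-well plates for 48 hours, and percent growth was recorded.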 The source made the active and inactive calls. How the source made its calls: active means growth percent below 10; inactive means the rest.
# Tested on: MDA-MB-468 breast
# Experiment: NCI-60 one-dose screen, 48 h (100 = growth as untreated, 0 = no growth, -100 = all killed)
# Conditions: 10 µM unless noted
row,Compound,growth
1,CC(C)[C@@H]1CC[C@]2(C(=O)NCCCCN=C(N)N)CC[C@]3(C)[C@H](CC[C@@H]4[C@@]5(C)CCC(=O)C(C)(C)[C@@H]5CC[C@]43C)[C@@H]12,10.6% (inactive)
2,COc1ccc(-c2nn(-c3cccc(Cl)c3)cc2-c2cc(-c3ccc(Br)cc3)nc(N)n2)cc1,95% (inactive)
3,O=C(NCCCN1CCC(N2CCCCC2)CC1)C1=Cc2cc(Br)ccc2OC1,45.6% (inactive)
4,COc1ccc(/C=C/C(=O)c2cc3c(N)c(C(=O)Nc4cccc5ccccc45)sc3nc2C)cc1,58.5% (inactive)
5,CC(C)C1=NOC(=O)C1=Cc1cn(-c2ccco2)nc1-c1ccccc1,54% (inactive)
6,CSc1nc2c(c(=O)n1C)C(c1ccccc1)C1=C(N2)/C(=C/c2ccccc2)CCC1 (stereo not given),34.7% (inactive)
7,C/C(=N\Nc1cc(C)nc2ccc(Br)cc12)c1ccc([N+](=O)[O-])cc1,51.5% (inactive)
8,COc1cccc2c1C(=O)c1c(O)c3c(c(O)c1C2=O)CC(O)(/C(C)=N/NC(=O)CCCCC(=O)N/N=C(\C)C1(O)Cc2c(O)c4c(c(O)c2C(OC2CC(N)C(O)C(C)O2)C1)C(=O)c1c(OC)cccc1C4=O)CC3OC1CC(N)C(O)C(C)O1 (stereo not given),-1.37% [5 µM] (active)
9,Oc1ccc(-c2nn(-c3ccccc3)cc2-c2nc3ccccc3s2)cc1,90.1% (inactive)
10,CC1CCC(n2cnc3c(Cl)ncnc32)O1 (stereo not given),96.3% (inactive)
11,Nc1ccc(Cl)c([N+](=O)[O-])c1,98.5% (inactive)
12,Cc1ccc(S(=O)(=O)NCCNc2cc(-c3cn(C(C)(C)C)nc3-c3cccc(O)c3)ccn2)cc1,35.8% (inactive)
13,O=C1C2=C(C(=O)c3c(O)cccc31)C(c1ccco1)c1sc(=O)[nH]c1S2 (stereo not given),7.85% (active)
14,COc1ccc(-c2nn(-c3cccc(Cl)c3)cc2C2CC(c3ccccc3)=NN2C(C)=O)cc1 (stereo not given),80.9% (inactive)
15,c1ccc(-c2nnc(-c3c[nH]c4ncccc34)s2)cc1,79.9% (inactive)
16,C=C1C(=O)O[C@H]2[C@H]1CC/C(CNS(=O)(=O)c1cccc3ccccc13)=C\CC[C@@]1(C)O[C@@H]21,1.44% (active)
17,C=CCn1c(SCC(=O)NCc2cc(C)c(O)c(C)c2)nc2ccc(Cl)cc2c1=O,91.1% (inactive)
18,O=C(O)c1nc(-c2ccccc2)oc1N1CCOCC1,99.8% (inactive)
19,Cc1ccc(C2C=C(c3ccc(Cl)cc3)N=C3SC=CN32)c(Br)c1 (stereo not given),69.7% (inactive)
20,CCN(CC)c1ccc(C=O)c(OCc2cn(CC(=O)Nc3ccc(Cl)cc3)nn2)c1,63.5% (inactive)

row,Compound,growth
1,CN1CCN(CCCOc2ccc3nc(Nc4ccc(F)c(F)c4)ccc3c2)CC1,9.52% (active)
2,Cc1ccc(/C=C/C(=O)c2ccc(-n3cc(CN4CCN(c5cc6c(cc5F)c(=O)c(C(=O)O)cn6C5CC5)CC4)nn3)cc2)cc1,77.1% (inactive)
3,COc1ccc(/C(C)=C(\c2ccc(OCCN3CCOCC3)cc2)c2ccc(OC(=O)C3CCCCC3)cc2)cc1,116% (inactive)
4,CC1=C(/C=C/C(C)=C/C=C/C(C)=C/C(=O)Nc2ccc(O)cc2)C(C)(C)CCC1,30.1% (inactive)
5,O=Cc1nc2ccccc2[nH]1,108% (inactive)
6,O=C1c2ccccc2C(=O)c2sc(Nc3ccc(Cl)cc3)nc21,28.6% (inactive)
7,CC1=C(C#N)C(C)(C)C(C#N)=C(C)N1,98.6% (inactive)
8,COc1cc2nc(Nc3cccc(NC(C)=O)c3)nc(N)c2cc1OC,88.8% (inactive)
9,Cc1cccc(C[C@H](NC(=O)Nc2ccc(Cl)cc2F)C(=O)N[C@@H]2C(=O)N3C[C@H](O)C[C@H]3C(=O)N3CCCC[C@H]3C(=O)N[C@@H](C)C(=O)N3C[C@H](C)C[C@H]3C(=O)O[C@H]2C)c1,-7.94% (active)
10,O=C(Nc1ccc(-n2cc(-c3ccncc3)c(-c3ccc(O)c(Cl)c3)n2)cc1)Nc1cccc(Cl)c1Cl,43.5% (inactive)
11,C#Cc1cccc(Nc2ncnc3cc4c(cc23)OCCOCCOCCO4)c1,-26.7% (active)
12,CC(=O)[C@@]12O[C@](C)(c3ccccc3)O[C@@H]1CC1C3CCC4=CC(=O)CC[C@]4(C)C3CC[C@@]12C (stereo not given in full),32.8% (inactive)
13,O=C1Nc2ccc(F)cc2/C1=C\C(=O)c1ccc(NS(=O)(=O)c2ccccc2)cc1,90.3% (inactive)
14,CN(C)C1CCN(C(=O)c2ccc(NC(=O)Nc3ccc(-c4nc(N5CCOCC5)nc(N5CCOCC5)n4)cc3)cc2)CC1,-49.1% [2.5 µM] (active)
15,O=C(CCl)Oc1ccc(OC(=O)CCl)cc1,78.4% (inactive)
16,O=S(=O)(Nc1ccccc1Cl)c1ccc(-c2cnc(C3CC3)o2)cc1,6.43% (active)
17,O=c1[nH]c2cc(O)ccc2n2cc3c(F)cccc3c12,28.7% (inactive)
18,COc1ccc(-c2nc3sccn3c2-c2nc3c([nH]2)C(=O)c2ccccc2C3=O)cc1,95% (inactive)
19,Cc1nn(-c2ccccc2)c(N)c1N=C1NC(=O)/C(=C/c2ccc(Br)cc2)S1,86.6% (inactive)
20,CC1(O)CC(c2nc(-c3ccc4ccc(-c5ccccc5)nc4c3)c3c(N)nccn23)C1 (stereo not given),25% (inactive)
